From paper PMC7826789 (International Journal of Molecular Sciences, 2021)

Experiments:
Conditions in all cases: Compound Concentration (nM):1000
[1] = system: ABL1(Q252H)-phosphorylated
[2] = system: ABL1(T315I)-nonphosphorylated
[3] = system: ABL1(T315I)-phosphorylated
[4] = system: ABL1(Y253F)-phosphorylated
ABL1-nonphosphorylated = system: ABL1-nonphosphorylated
ABL1-phosphorylated = system: ABL1-phosphorylated
ABL2 = system: ABL2
ACVR1B = system: ACVR1B
ACVR1 = system: ACVR1
ACVR2A = system: ACVR2A
ACVR2B = system: ACVR2B
ACVRL1 = system: ACVRL1
ADCK3 = system: T1, ADCK3
T1 construct: gene CABC1

ADCK4 = system: ADCK4
AKT1 = system: AKT1
AKT2 = system: AKT2
AKT3 = system: AKT3
ALK(C1156Y) = system: ALK(C1156Y)
ALK(L1196M) = system: ALK(L1196M)
ALK = system: ALK
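Note: KINOMEscan scanMAX binding as percent activity remaining versus control; lower means stronger binding.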

Structure (SMILES)	Percent Control [1]	Percent Control [2]	Percent Control [3]	Percent Control [4]	Percent Control (ABL1-nonphosphorylated)	Percent Control (ABL1-phosphorylated)	Percent Control (ABL2)	Percent Control (ACVR1B)	Percent Control (ACVR1)	Percent Control (ACVR2A)	Percent Control (ACVR2B)	Percent Control (ACVRL1)	Percent Control (ADCK3)	Percent Control (ADCK4)	Percent Control (AKT1)	Percent Control (AKT2)	Percent Control (AKT3)	Percent Control (ALK(C1156Y))	Percent Control (ALK(L1196M))	Percent Control (ALK)
COc1ccc2cc(-c3c(-c4ccncc4)nc(-c4ccc(S(C)(=O)=O)cc4C)n3C)ccc2c1 [SB-633825]	83%	53%	54%	86%	66%	75%	62%	19%	60%	100%	84%	100%	100%	80%	100%	94%	100%	70%	73%	58%
C/C(Nc1ccc(S(N)(=O)=O)cc1)=C1/C(=O)Nc2ccccc21 [GW335962X]	96%	100%	86%	89%	88%	82%	100%	100%	100%	100%	100%	78%	100%	100%	81%	94%	88%	54%	60%	54%
CCc1ccc(Oc2nccc(-c3c(-c4ccc(F)cc4)ncn3C3CCNCC3)n2)cc1 [SB-242719]	79%	93%	100%	71%	74%	62%	100%	83%	78%	100%	100%	97%	100%	100%	88%	100%	100%	100%	98%	96%
Cl.O=C(O[C@H]1CN[C@H](C#Cc2cc3ncnc(Nc4ccc5c(cnn5Cc5ccccc5)c4)c3s2)C1)N1CCOCC1 [GSK200398A]	80%	100%	100%	78%	84%	76%	100%	100%	100%	100%	100%	82%	100%	100%	92%	100%	100%	94%	88%	100%
COc1ccc(COc2ccc(Cc3cnc(N)nc3N)cc2OC)cc1 [GW632580X]	92%	100%	87%	84%	90%	76%	91%	100%	74%	95%	100%	100%	92%	100%	75%	100%	100%	94%	87%	98%
CN1CCN(C(=O)c2ccc(NC(=O)Nc3ccc(N(C)c4ccnc(Nc5ccc(CS(C)(=O)=O)cc5)n4)cc3)cc2)CC1.Cl [GW830263A]	30%	0%	21%	20%	9%	30%	44%	77%	28%	78%	94%	79%	100%	47%	100%	100%	100%	64%	83%	76%
Cl.O=S1CCN(Cc2ccc(-c3ccc4ncnc(Nc5ccc(OCc6ccccc6)c(F)c5)c4c3)o2)CC1 [GW576924A]	100%	100%	100%	100%	100%	89%	100%	100%	100%	100%	100%	94%	100%	100%	100%	100%	100%	100%	100%	100%
Cl.c1ccc(Cc2nc3ccc(Nc4ncnc5ccccc45)cc3[nH]2)cc1 [GR269666A]	100%	100%	100%	100%	96%	100%	100%	100%	100%	100%	100%	89%	100%	100%	93%	100%	100%	95%	100%	99%
CCS(=O)(=O)c1ccc(OC)c(Nc2ncc(-c3cccc(F)c3)o2)c1 [GW621970X]	4.9%	100%	91%	7.1%	20%	9.9%	33%	100%	18%	100%	100%	49%	100%	100%	100%	100%	100%	88%	97%	73%
NS(=O)(=O)c1ccc(N/N=C2\C(=O)Nc3ccc(-c4cnco4)cc32)cc1 [GW276655]	70%	67%	70%	69%	84%	74%	98%	100%	66%	90%	100%	100%	100%	100%	84%	65%	100%	97%	100%	83%
COc1cc(N2CCN(C(C)C)CC2)ccc1Nc1nc(Nc2ccc(F)cc2C(=O)NC[C@@H](O)CO)c2cc[nH]c2n1 [GSK1392956A]	100%	100%	100%	100%	100%	100%	100%	100%	100%	100%	100%	86%	94%	100%	83%	100%	100%	0.1%	1.1%	0.2%
NS(=O)(=O)c1ccc(Nc2ncc(-c3ccccc3)o2)cc1 [GW572399X]	100%	100%	89%	100%	81%	87%	88%	100%	100%	100%	100%	100%	100%	100%	100%	100%	100%	96%	96%	87%
O=C(Nc1n[nH]c2nc(-c3ccc(O)cc3)c(Br)cc12)C1CC1 [SB-725317]	37%	16%	12%	48%	22%	31%	100%	100%	72%	75%	79%	65%	100%	100%	100%	100%	85%	54%	87%	75%
CCS(=O)(=O)c1ccc(OC)c(Nc2ncc(-c3cccc(OC)c3)o2)c1 [GW580509X]	3.2%	100%	97%	8%	16%	9.4%	26%	100%	27%	100%	100%	50%	100%	100%	100%	100%	100%	87%	100%	100%
COc1ccccc1-c1cc(/C=C2\C(=O)Nc3ncc(Br)cc32)cc(Br)c1O [GW442130X]	86%	87%	100%	88%	84%	77%	100%	95%	100%	100%	100%	95%	100%	100%	93%	100%	100%	100%	100%	100%
C[C@@H](Oc1cc(-n2cnc3ccc(OC4CCN(C)CC4)cc32)sc1C(N)=O)c1ccccc1Cl [GSK579289A]	67%	61%	75%	60%	60%	48%	83%	81%	85%	57%	60%	100%	97%	20%	100%	100%	100%	82%	81%	87%
COc1ccc2c(-c3ccnc(Nc4cccc(OC(F)(F)F)c4)n3)cnn2n1 [GW810372X]	100%	100%	98%	100%	100%	100%	100%	100%	93%	100%	100%	100%	100%	100%	100%	100%	100%	86%	87%	88%
CC1=C(C(=O)Nc2ccc3[nH]ncc3c2)C(c2ccc(Cl)c(Cl)c2)CC(=O)N1 (stereo not shown) [GSK299115A]	100%	83%	90%	97%	74%	94%	83%	100%	95%	80%	69%	100%	99%	92%	100%	100%	100%	100%	100%	77%
COc1cc(C)c(N(C)C(=O)CN(C)C)cc1Nc1nc(Nc2cccc(F)c2C(N)=O)c2cc[nH]c2n1 [GSK2219385]	95%	65%	100%	100%	69%	87%	100%	100%	96%	100%	100%	100%	80%	100%	98%	85%	100%	4.5%	13%	1.7%
CN(C)CCNC(=O)Nc1ccc(N(C)c2ccnc(Nc3ccc(CS(C)(=O)=O)cc3)n2)cc1.Cl [GW830900A]	58%	78%	86%	65%	59%	71%	75%	100%	79%	79%	88%	100%	100%	79%	100%	100%	100%	70%	85%	71%
